Source: PubChem BioAssay
Rows were chosen to be rich in hits. Some 21% of all compounds tested hit in one or more screens of this group.
TDP1 cell noCPT: qHTS for Inhibitors of human tyrosyl-DNA phosphodiesterase 1 (TDP1): qHTS in cells in absence of CPT | DT40 Tdp1-/- hTDP1 cells, no CPT, ATP luminescence, 48 h | Potency, µM (doses to about 46.2 µM), hits mostly inhibitors | 15% of 420,000 active | AID 686978, 2013; note: nearly all actives have a fitted effect of over 55% in size
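A cellular qHTS used chicken DT40 cells lacking endogenous Tdp1 but carrying stably transfected human TDP1. Compounds were applied without camptothecin, and cell growth kinetics were judged by ATP-dependent luminescence after ≥48 hr.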
ELG1 DNA repair: inhibitors of ELG1-dependent DNA repair in HEK293T cells; HEK293T ELG1-luciferase reporter, luminescence, 16 h; DNA damage induced by 5-fluorouridine; Potency, µM (titrated, usually from 46.1 µM), actives largely listed as inhibitors; 2.3% of 330,000 active; AID 504467; note: nearly all actives have a fitted effect of over 55% in size
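Luminescence from the luciferase reporter, measured 30 min after ONE-Glo reagent at room temperature, was the read-out. Beforehand, 2,000 cells per well were exposed for 16 hr at 37 °C to 5-fluorouridine together with compound or vehicle.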
DT40 TDP1 CPT: growth inhibition of DT40 Tdp1-/-;hTDP1 cells with camptothecin (screen for TDP1 inhibitors); chicken DT40 Tdp1-/-;hTDP1 cells + 20 nM CPT, ATP luminescence, 48 h; Potency, µM (top dose mostly 46.2 µM), actives largely listed as inhibitors; 12% of 420,000 active; AID 686979; note: nearly all actives have a fitted effect of over 55% in size
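Chicken DT40 Tdp1-/- cells complemented with human TDP1, 400 cells/well, exposed to compounds plus 20 nM camptothecin for at least 48 h at 37 C; viability read as ATP content by CellTiter-Glo luminescence.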
IL1B secr inh: inflammasome signaling inhibition, IL-1 beta readout; AID 743279; activity change, % at 57.5 µM; 4.7% of 360,000 active; THP-1 LPS/ATP IL-1B secretion, AlphaLISA, 16 h; active compounds read low; in the data active = activity change below about -50%; inconclusive = mostly about -30% to -49%
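THP-1 cells pretreated 1 hr with compounds (up to 57.5 uM final), then stimulated with LPS (250 ng/mL final) plus ATP (1.25 mM final); secreted IL-1B measured by AlphaLISA after 16 hr, decreased signal indicating inhibition.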
RORg inh: inhibitors of mouse ROR gamma transcriptional activity; P51450; Drosophila S2 Gal4-RORgamma UAS-luciferase reporter, 20 h; Potency, µM (series often up to 53.6 µM), hits mostly inhibitors; 5.4% of 310,000 active; AID 2551; note: nearly all actives have a fitted effect of over 60% in size
Target sequence (P51450 whole entry, looked up, the tested form may be a part): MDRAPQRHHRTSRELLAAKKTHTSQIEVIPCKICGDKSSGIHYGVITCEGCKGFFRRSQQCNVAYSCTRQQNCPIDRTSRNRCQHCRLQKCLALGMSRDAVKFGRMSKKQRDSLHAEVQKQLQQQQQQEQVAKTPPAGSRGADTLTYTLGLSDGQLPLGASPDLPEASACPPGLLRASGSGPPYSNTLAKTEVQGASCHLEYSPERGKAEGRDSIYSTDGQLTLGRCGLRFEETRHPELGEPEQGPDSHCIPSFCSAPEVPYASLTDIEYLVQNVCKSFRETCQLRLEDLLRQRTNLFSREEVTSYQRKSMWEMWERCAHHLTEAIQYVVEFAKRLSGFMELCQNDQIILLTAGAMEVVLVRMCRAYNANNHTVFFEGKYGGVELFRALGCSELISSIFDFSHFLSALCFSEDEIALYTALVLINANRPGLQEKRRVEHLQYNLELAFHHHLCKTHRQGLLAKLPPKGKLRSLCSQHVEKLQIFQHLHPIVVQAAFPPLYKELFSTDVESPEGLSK
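Schneider cells (Drosophila), stable Gal4 DBD–ROR gamma + UAS-luc; 1 hr cmpd preincubation; Cu2+ induction 700 uM final; 20 hr ambient; luminescence.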
VP16 counter: Gal4-VP16 reporter inhibition counter-screen. Drosophila S2 Gal4-VP16 UAS-luciferase, luminescence, 20 h. Potency, µM (top dose mostly 53.6 µM), usual class: inhibitors. 3.5% of 310,000 active;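 note: Gal4-VP16 expression switched on by copper sulfate through the metallothionein promoter; nearly all actives have a fitted effect of over 50% in size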
Numbers stand for hits; - = inactive; ? = inconclusive; . = no result shown; [ ] = another dose, or the depositor's remark. Unless noted, calls come from the whole dose curve; as a rule, active = well fitted curve in the direction sought with a large enough effect; inconclusive = small, poorly fitted or top-dose-only effect, or another doubt; inactive = no such curve, though single readings can be large; an effect the other way counts as inactive or inconclusive.

SMILES	TDP1 cell noCPT	ELG1 DNA repair	DT40 TDP1 CPT	IL1B secr inh	RORg inh	VP16 counter
COC(=O)c1[nH]c2c(c1C)C(=O)CC(c1cc(OC)ccc1OC)C2 (stereo unspecified)	2.91µM	-	3.26µM	-	-	-
COc1ccc(S(=O)(=O)NCC(c2ccco2)N2CCc3ccccc32)cc1 (stereo unspecified)	15µM	-	?	-	.	.
O=C(NC1CCCCC1)c1sc(N2CCOCC2)nc1-c1ccccc1	?	-	?	-	-	-
O=C(Nc1ccccc1)Nc1cccc(Cl)c1	11µM	?	14µM	?	?	-
COc1ccc(C(NC(=O)C2CCN(CCCc3ccccc3)CC2)c2ccccn2)cc1 (stereo unspecified)	-	.	-	-	.	.
CCC(C)[C@H]1CNCCN1CCc1cccc2ccccc12 (stereo partly specified)	?	-	16µM	-	.	.
O=C(O)c1ccc(N=C2SCC(=O)N2Cc2ccccc2)cc1	-	-	-	-	-	-
Cc1ccc(OCc2cc(=O)n3c(-c4ccccc4)csc3n2)cc1	-	.	-	.	.	.
CCC(C)C1NC(=O)C(CCNCS(=O)(=O)O)NC(=O)C(NC(=O)C(CCNCS(=O)(=O)O)NC(=O)C(NC(=O)C(CCNCS(=O)(=O)O)NC(=O)CCCCC(C)C)C(C)O)CCNC(=O)C(C(C)O)NC(=O)C(CCNCS(=O)(=O)O)NC(=O)C(CCNCS(=O)(=O)O)NC(=O)C(C(C)CC)NC1=O (stereo unspecified)	.	.	.	.	?	-
Cc1cccc(NC(=O)CSc2nnc3c4ccccc4n(C)c3n2)c1	-	.	-	.	.	.
CCN(CC)C(=O)CSc1nc(O)c(Cc2ccccc2)c(=O)n1-c1ccc(C)cc1	13µM	-	?	-	-	-
CC1CC(C)CN(c2ncnc3c2cnn3Cc2ccc(Cl)cc2)C1 (stereo unspecified)	?	?	?	-	-	-
Cc1cc(C)cc(NC(=O)CCCc2nc(-c3ccco3)no2)c1	-	.	-	.	.	.
COc1cc(/C=C2\C(=N)N3N=CSC3=NC2=O)cc(Br)c1OC(=O)c1ccco1	-	-	?	-	-	-
CCn1c(N2CCN(S(=O)(=O)CC)CC2)nc2ccccc21	-	-	-	-	-	-
O=C1N[C@@H]2[C@H](CCCCC(=O)Oc3ccc([N+](=O)[O-])cc3)SC[C@H]2N1	.	.	.	.	-	-
CC(=O)c1sc(N/N=C\c2cccc(Br)c2)nc1C	?	?	?	-66.3	?	?
Cc1ccc(C)c(N=Cc2c(O)c3ccccc3oc2=O)c1	-	-	-	-	-[1.91 µM]	-
O=C(NC(c1ccc(Cl)cc1)c1cnccn1)C1CCN(CCOc2ccc(F)cc2)CC1 (stereo unspecified)	18µM	.	?	?	.	.
CCOC(=O)C1CCN(c2ccccc2CN2CCN(c3ccccc3OCC)CC2)CC1	?	16µM	?	-	-	-
O=C(Nc1ccc2c(c1)OCCO2)C(c1ccncc1)n1c(=O)c(-c2ccco2)nc2ccccc21 (stereo unspecified)	?	.	10µM	-	.	.
COc1ccc(CN2CCC(CO)(Cc3ccccc3C(F)(F)F)CC2)c(F)c1	18.4µM	-	16.4µM	?	-	-
COc1ccc(Cl)cc1NC(=O)Cn1c(=O)n2nc(-c3ccccc3)nc2c2ccccc21	-	.	-	.	.	.
CCc1nnc(NC(=O)CSCc2cc(=O)n3ccsc3n2)s1	-	-	-	-	-	-
CCOC(=O)c1sc(NC(=O)c2ccc(C)s2)cc1C	?	?	?	?	1.3µM	?
SMILES	TDP1 cell noCPT	ELG1 DNA repair	DT40 TDP1 CPT	IL1B secr inh	RORg inh	VP16 counter
O=C(NC(=S)N1CCN(c2c(Cl)cccc2[N+](=O)[O-])CC1)c1cccs1	?	?	?	-	0.28µM	0.16µM
C[C@H](NC(=O)NCc1ccc(F)cc1)C(=O)O	-	-	-	-	-	-
Cc1c(C(=O)NN2CCOCC2)oc2c1ccc1ccccc12	?	-	-	-71	-	-
CCCCCCCC(=O)NC(Nc1ccc(S(N)(=O)=O)cc1)C(Cl)(Cl)Cl (stereo unspecified)	21µM	?	?	-	-	-
Cc1ccc(CNc2nc(-c3ccco3)nn2S(C)(=O)=O)cc1	-	.	-	.	.	.
Oc1ccccc1-c1cc(-c2ccc3c(c2)OCCO3)n[nH]1	?	?	?	-61	3.2µM	?
COc1ccc(OC)c(-c2cc(C(=O)O)c3cc4ccccc4cc3n2)c1	-	.	-	-	.	.
